Experimental data reported in PubChem BioAssay (NCATS).
Inconclusive results are not listed. The source made the active and inactive calls. Unless noted, calls follow the shape of the full dose curve.

Assays:
[1] = biological target: Alpha-galactosidase (Coffea arabica) (UniProt Q42656); assay: Counterscreen for Glucocerebrosidase Inhibitors: qHTS Assay for Coffee Bean alpha-Galactosidase at pH 4.5 (AID 957; active = well fitted curve in the direction sought with a large enough effect; an effect the other way counts as inactive or inconclusive; also: series mostly up to about 77 µM)
Summary of the method: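 AC50 values derive from Hill-equation modeling of concentration-response data, normalized to no-enzyme and full-activity controls. The pH 4.5 citrate assay used 2 nM coffee bean enzyme and 80 uM fluorogenic substrate for 20 min.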

[2] = biological target: Alpha-galactosidase (Coffea arabica) (UniProt Q42656); assay: Counterscreen for Glucocerebrosidase Inhibitors: qHTS Assay for Coffee Bean alpha-Galactosidase at pH 5.9 (AID 998; active = well fitted curve in the direction sought with a large enough effect; an effect the other way counts as inactive or inconclusive)
Summary of the method: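 Green coffee bean enzyme (2 nM) with 4-methylumbelliferyl alpha-D-galactopyranoside (80 uM) in 50 mM citric acid, 0.005% Tween-20, pH 5.9, 20 min at room temperature; compounds 0.7 nM–77 uM. Stopped at pH 10, fluorescence Ex365/Em440; Hill-fit AC50.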

[3] = Validation screen for inhibitors of Lassa infection (AID 463096)
[4] = Inducers of the Endoplasmic Reticulum Stress Response (ERSR) in human glioma: Validation (AID 504836; active = well fitted curve in the direction sought with a large enough effect; an effect the other way counts as inactive or inconclusive)
Summary of the method: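 Stably transfected U87-MG glioma cells carrying a GRP78-based luciferase sensor; 16 h compound incubation. Luminescence end-point read 10 min after Bright-Glo addition at room temperature.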

[5] = qHTS for Inhibitors of the Functional Ribonucleoprotein Complex (vRNP) of Lassa (LASV) Arenavirus: LASV Primary Screen - GLuc reporter signal (AID 1347082; calls by dose curve; tested in HEK293 reporter line; also: series mostly up to about 57 µM; nearly all actives have a fitted effect of over 60% in size)
[6] = qHTS for Inhibitors of the Functional Ribonucleoprotein Complex (vRNP) of Lassa (LASV) Arenavirus: Viability assay - alamar blue signal for LASV Primary Screen (AID 1347083; calls by dose curve; tested in HEK293 reporter line; also: series mostly up to about 57 µM; nearly all actives have a fitted effect of over 80% in size)
[7] = qHTS for Inhibitors of the Functional Ribonucleoprotein Complex (vRNP) of Lymphocytic Choriomeningitis Arenaviruses (LCMV): Viability assay - alamar blue signal for LCMV Primary Screen (AID 1347085; calls by dose curve; tested in HEK293 reporter line; also: series mostly up to about 57 µM; nearly all actives have a fitted effect of over 80% in size)
[8] = biological target: Nucleoprotein (Lymphocytic choriomeningitis virus (strain Armstrong)) (UniProt P09992); assay: qHTS for Inhibitors of the Functional Ribonucleoprotein Complex (vRNP) of Lymphocytic Choriomeningitis Arenaviruses (LCMV): LCMV Primary Screen - GLuc reporter signal (AID 1347086); also: series mostly up to about 57 µM; nearly all actives have a fitted effect of over 70% in size
[9] = qHTS for inhibitors of Rabies Virus screened against the NCATS CANVASS Library (AID 1347402); also: series mostly up to about 46 µM
[10] = test system: Zika virus NS2B-NS3 protease; assay: Primary screen GU AMC qHTS for Zika virus inhibitors (AID 1347154; active = well fitted curve in the direction sought with a large enough effect; an effect the other way counts as inactive or inconclusive; also: nearly all actives have a fitted effect of over 70% in size)
Summary of the method: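 Unlinked Zika NS2B hydrophilic domain–NS3 protease complex at 25 nM in 10 mM Tris-HCl pH 8.0, 0.01% Tween 20, with an AMC peptide substrate. Fluorescence change (340/450 nm) over 15 min at room temperature, normalized to controls, fitted to 4-parameter Hill.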

[11] = Primary qHTS for small molecule stabilizers of the endoplasmic reticulum resident proteome: Secreted ER Calcium Modulated Protein (SERCaMP) assay (AID 1508630; active = well fitted curve in the direction sought with a large enough effect; an effect the other way counts as inactive or inconclusive)
Summary of the method: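 GLuc-SERCaMP-expressing SH-SY5Y cells, pretreated 16 h with compound, are challenged with thapsigargin to empty ER calcium stores; after 4 h, coelenterazine is added directly to the medium and luminescence is imaged.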

Measured: Potency

Nucleoprotein (Lymphocytic choriomeningitis virus (strain Armstrong)), sequence (P09992 whole entry, looked up): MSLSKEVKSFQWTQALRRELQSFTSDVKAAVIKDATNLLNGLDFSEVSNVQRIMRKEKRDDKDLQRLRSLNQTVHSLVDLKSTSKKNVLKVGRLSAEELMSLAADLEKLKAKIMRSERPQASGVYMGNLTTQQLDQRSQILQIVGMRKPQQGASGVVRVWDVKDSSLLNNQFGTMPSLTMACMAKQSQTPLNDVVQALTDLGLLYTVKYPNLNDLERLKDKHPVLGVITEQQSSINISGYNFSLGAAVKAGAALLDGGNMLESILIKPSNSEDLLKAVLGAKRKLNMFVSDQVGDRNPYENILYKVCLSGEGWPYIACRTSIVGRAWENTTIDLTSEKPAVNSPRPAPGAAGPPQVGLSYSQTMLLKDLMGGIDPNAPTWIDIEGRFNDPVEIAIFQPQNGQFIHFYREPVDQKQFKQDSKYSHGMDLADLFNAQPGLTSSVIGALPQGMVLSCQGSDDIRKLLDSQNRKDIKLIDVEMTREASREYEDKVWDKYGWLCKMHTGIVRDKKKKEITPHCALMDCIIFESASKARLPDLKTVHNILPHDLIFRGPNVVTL
Alpha-galactosidase (Coffea arabica), sequence (Q42656 whole entry, looked up): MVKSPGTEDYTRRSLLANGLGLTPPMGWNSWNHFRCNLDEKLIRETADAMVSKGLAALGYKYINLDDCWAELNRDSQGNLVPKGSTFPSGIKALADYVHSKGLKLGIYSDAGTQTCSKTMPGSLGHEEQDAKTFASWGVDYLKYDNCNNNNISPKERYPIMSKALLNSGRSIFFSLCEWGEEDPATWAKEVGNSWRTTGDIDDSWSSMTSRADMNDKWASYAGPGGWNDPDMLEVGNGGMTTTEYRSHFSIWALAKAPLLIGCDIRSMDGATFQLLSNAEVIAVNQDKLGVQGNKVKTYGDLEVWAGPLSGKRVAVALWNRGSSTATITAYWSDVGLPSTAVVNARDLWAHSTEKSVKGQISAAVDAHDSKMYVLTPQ

O=C(O)Cc1c[nH]c2ccc(O)cc12
not listed: [10] | [11]
inactive: all other assays above

C[C@@H]1OC(=O)[C@H]2C[C@H]3CCCC[C@@H]3[C@@H](/C=C/[C@H]3CCC[C@H](C)N3C)[C@@H]12
inactive: [5] | [6] | [7] | [8] | [10]

CN1CCCCC1c1cccnc1 (stereo not given)
inactive: [5] | [6] | [7] | [8] | [10] | [11]
